Screening data (PubChem)
Pf apPOL block – Pf-apPOL inhibitors, biochemical, fluorescence | actives 0.25% (n = 210,000) | Recombinant Pf-apPOL, molecular beacon fluorescence, 1.5 h | inhibition, % at 10 µM | Plasmodium falciparum apicoplast DNA polymerase (apPOL)
mHTT-CaM PPI inh – mutant huntingtin-calmodulin interaction inhibitors – biochemical, AlphaScreen, primary screen; AlphaScreen His-mHTT/GST-CaM binding, luminescence; P42858; inhibition, % at 15 µM; AID 1671202, 2021; actives 3.6% (n = 190,000)
Of the large screens only hits and unclear results are named; the others gave an inactive call; ! = not active in a repeat. Shown is part of a subset that was picked to be rich in hits. Cut-off read from the data, not from the text of the source: active = inhibition above about 50%; inactive = the rest.

Cc1noc(-c2cccs2)c1C(=O)N1CCC(Cc2ccccc2)CC1	mHTT-CaM PPI inh 71
Cn1c(N2CCC(C(=O)Nc3ccc(Cl)cc3)CC2)cc(=O)n(C)c1=O	none
O=C(NCc1ccco1)c1cc2nc(-c3ccc([N+](=O)[O-])cc3)cc(C(F)(F)F)n2n1	none
Cc1cc(Br)ccc1NC(=O)c1cc2c(=O)n3cccc(C)c3nc2s1	none
O=C(Cc1ccccc1)NC(c1ccccc1Cl)c1ccc2cccnc2c1O (stereo unspecified)	mHTT-CaM PPI inh 100
Cc1ccc(CNC(=O)CCCn2c(=O)c3sccc3n(CC(N)=O)c2=O)cc1	none
COCOCCn1cc(CN2CCS(=O)(=O)N(Cc3ccc(-c4ccc(Cl)nc4)cc3)C(CC(C)C)C2=O)nn1 (stereo unspecified)	none
O=C(Nc1ccc(N2CCOCC2)c(Cl)c1)c1ncn[nH]1	mHTT-CaM PPI inh 82
